The text below walks through data of paper PMC7862700, “An all-to-all approach to the identification of sequence-specific readers for epigenetic DNA modifications on cytosine”.

Common to all, as to assay: DAPPL (digital affinity profiling via proximity ligation, sequencing); 10 mM Tris-HCl pH 7.5, 50 mM NaCl, 1 mM DTT, 4% glycerol, room temperature, 30 min; GST-TFs on glutathione beads, 16-mer random dsDNA library, 0.1% formaldehyde crosslink after washing; high values mean tight binding
Common to all, as to conditions: protein: recombinant; tags: N-terminal GST; dsDNA, one strand shown

One test has as its target T1, ELK1 (Homo sapiens, UniProt P19419 1-428).
T1 sequence: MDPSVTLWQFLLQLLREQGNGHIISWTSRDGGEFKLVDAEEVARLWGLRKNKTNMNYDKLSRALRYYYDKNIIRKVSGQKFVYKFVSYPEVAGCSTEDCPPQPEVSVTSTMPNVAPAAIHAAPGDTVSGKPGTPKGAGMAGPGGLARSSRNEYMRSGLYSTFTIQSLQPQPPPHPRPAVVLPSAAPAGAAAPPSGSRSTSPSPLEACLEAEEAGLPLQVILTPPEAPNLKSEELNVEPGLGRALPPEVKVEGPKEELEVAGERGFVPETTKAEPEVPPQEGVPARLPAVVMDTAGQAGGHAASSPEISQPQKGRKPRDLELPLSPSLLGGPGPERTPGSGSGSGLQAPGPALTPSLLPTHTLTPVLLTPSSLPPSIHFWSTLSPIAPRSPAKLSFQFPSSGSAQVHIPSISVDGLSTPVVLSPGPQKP
In a few lines:
(§1)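 GST fusions of human transcription factors were expressed in yeast and captured with glutathione beads. Once given DNA barcodes and pooled alongside a tag-only sample, they were incubated for 30 min at room temperature with 200 nmole of a random double-stranded 16-mer DNA library in Tris/NaCl/DTT/glycerol buffer, then washed, crosslinked (0.1% formaldehyde), proximity-ligated, PCR-amplified and sequenced on an Illumina NextSeq500. The binding signal of each hexamer is its read frequency for a factor divided by its frequency for the tag-only sample.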

The target in the next test is T2, GABPA (Homo sapiens, UniProt Q06546 1-454).
T2 sequence: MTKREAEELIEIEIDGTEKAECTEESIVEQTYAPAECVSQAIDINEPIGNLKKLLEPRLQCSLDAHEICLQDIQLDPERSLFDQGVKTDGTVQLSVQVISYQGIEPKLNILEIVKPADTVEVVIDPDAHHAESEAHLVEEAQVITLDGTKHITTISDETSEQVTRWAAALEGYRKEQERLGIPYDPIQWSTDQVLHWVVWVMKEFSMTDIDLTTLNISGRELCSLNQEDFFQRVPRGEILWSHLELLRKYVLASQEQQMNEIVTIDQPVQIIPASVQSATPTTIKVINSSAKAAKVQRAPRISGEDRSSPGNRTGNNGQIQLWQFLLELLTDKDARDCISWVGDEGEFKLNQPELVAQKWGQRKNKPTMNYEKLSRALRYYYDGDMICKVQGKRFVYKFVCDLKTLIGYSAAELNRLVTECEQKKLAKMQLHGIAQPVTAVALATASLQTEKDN
In a few lines: as §1

The target in the next test is T3, ERG (Homo sapiens, UniProt P11308 1-479).
T3 sequence: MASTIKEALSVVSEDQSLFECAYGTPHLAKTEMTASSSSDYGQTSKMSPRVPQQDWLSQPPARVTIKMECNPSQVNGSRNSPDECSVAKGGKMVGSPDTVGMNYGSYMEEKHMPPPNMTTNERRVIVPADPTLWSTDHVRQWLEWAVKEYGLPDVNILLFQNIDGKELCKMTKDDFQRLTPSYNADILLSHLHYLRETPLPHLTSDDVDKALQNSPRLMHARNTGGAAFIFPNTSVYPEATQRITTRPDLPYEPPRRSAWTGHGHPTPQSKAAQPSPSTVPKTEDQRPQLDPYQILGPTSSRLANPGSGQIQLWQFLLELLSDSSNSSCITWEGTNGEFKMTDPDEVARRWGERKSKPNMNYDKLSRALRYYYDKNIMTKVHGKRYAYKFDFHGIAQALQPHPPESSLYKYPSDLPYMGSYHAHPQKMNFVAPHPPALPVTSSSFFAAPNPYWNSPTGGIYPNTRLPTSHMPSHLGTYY
A digest of the protocol:
as §1

The target in the next test is ELF1 (Homo sapiens, UniProt P32519 1-619). A digest of the protocol:
as §1

The next test has as its target T4, EHF (Homo sapiens, UniProt Q9NZC4 1-300).
T4 sequence: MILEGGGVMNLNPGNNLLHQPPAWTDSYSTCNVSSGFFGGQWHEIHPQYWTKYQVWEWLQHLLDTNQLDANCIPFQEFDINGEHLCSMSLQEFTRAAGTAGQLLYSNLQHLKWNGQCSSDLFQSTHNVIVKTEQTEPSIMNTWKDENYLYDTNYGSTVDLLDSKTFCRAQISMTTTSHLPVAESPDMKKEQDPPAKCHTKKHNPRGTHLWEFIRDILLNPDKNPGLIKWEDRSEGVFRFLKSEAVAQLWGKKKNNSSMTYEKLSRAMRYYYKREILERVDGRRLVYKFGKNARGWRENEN
A digest of the protocol: as §1

The next test addresses SPI1 (Homo sapiens, UniProt P17947 1-270). A digest of the protocol:
as §1

In another test the target is SPIB (Homo sapiens, UniProt Q01892 1-262). A digest of the protocol: as §1
Another test addresses T5, FEV (Homo sapiens, UniProt Q99581 1-238).
T5 sequence: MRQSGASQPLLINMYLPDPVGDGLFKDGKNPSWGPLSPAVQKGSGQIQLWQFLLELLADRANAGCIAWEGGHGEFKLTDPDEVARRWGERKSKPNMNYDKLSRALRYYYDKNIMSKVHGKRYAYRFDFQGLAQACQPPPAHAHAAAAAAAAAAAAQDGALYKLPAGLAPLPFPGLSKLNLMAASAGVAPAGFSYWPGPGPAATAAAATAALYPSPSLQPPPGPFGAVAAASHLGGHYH
In a few lines: as §1

In another test the target is ETV5 (Homo sapiens, UniProt P41161 1-510). A digest of the protocol: as §1
A further test concerns the target ELF4 (Homo sapiens, UniProt Q99607 1-663). A digest of the protocol: as §1
A further test concerns the target T6, ELK4 (Homo sapiens, UniProt P28324-2 1-405).
T6 sequence: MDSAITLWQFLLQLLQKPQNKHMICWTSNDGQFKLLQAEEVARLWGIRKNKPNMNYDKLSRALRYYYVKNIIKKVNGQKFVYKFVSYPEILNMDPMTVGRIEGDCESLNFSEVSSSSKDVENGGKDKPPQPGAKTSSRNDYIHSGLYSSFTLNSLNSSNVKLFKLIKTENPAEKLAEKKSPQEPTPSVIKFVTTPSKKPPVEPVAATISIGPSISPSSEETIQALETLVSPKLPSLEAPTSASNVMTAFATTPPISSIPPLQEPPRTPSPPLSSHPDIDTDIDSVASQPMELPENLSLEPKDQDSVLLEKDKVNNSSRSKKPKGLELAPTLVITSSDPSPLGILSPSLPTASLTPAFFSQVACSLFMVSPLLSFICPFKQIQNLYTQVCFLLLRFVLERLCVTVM
A digest of the protocol:
as §1

A further test addresses T7, ETV2 (Homo sapiens, UniProt O00321 1-342).
T7 sequence: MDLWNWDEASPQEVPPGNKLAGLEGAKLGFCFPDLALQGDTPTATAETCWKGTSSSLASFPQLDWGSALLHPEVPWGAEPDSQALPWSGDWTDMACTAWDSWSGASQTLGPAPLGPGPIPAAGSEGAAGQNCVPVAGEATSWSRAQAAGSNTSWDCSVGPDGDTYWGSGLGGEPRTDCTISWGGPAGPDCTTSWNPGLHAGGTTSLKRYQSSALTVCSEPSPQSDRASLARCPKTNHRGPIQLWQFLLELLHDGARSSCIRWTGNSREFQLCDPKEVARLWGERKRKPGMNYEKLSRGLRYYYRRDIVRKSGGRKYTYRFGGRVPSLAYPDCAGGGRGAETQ
A digest of the protocol: as §1

For another test, the target named is T8, ELF3 (Homo sapiens, UniProt P78545 1-371).
T8 sequence: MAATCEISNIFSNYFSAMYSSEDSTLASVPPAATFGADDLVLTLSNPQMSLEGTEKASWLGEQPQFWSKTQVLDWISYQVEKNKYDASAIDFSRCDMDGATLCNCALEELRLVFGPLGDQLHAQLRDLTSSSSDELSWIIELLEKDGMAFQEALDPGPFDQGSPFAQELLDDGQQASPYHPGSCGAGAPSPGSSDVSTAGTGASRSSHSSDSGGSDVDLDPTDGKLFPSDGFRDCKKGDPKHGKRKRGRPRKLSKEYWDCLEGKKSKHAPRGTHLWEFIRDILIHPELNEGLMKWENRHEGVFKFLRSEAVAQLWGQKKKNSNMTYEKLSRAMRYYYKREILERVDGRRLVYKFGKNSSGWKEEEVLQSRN
In a few lines: as §1

For a further test, the target named is ETV1 (Homo sapiens, UniProt P50549 1-477). In a few lines: as §1
The target in the next test is T9, ERF (Homo sapiens, UniProt P50548 1-548).
T9 sequence: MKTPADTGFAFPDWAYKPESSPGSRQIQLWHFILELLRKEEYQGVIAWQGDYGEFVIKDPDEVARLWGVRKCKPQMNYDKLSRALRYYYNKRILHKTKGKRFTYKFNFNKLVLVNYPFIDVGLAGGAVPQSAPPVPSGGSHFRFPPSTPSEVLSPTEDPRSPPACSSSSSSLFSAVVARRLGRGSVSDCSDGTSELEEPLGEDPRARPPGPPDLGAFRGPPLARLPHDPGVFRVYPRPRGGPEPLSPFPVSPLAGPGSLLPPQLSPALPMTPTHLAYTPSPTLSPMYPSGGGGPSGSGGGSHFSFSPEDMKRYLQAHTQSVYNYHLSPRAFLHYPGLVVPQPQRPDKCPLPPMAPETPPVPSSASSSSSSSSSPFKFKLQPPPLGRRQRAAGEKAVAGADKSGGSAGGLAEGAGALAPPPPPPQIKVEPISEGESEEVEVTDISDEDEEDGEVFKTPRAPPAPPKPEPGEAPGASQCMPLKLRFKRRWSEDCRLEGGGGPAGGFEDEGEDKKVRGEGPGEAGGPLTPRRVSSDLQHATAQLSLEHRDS
A digest of the protocol: as §1

Another test has as its target T10, ETV3L (Homo sapiens, UniProt Q6ZN32 1-361).
T10 sequence: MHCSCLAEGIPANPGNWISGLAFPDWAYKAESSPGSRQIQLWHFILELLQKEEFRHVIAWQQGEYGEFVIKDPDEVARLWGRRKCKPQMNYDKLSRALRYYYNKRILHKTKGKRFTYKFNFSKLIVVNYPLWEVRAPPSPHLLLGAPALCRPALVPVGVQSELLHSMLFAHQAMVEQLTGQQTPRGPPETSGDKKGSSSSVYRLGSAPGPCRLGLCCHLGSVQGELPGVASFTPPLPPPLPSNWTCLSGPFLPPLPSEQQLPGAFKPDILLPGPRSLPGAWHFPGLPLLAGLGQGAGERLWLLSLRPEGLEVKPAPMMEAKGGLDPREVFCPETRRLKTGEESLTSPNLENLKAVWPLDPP
A digest of the protocol: as §1

The target in a further test is T11, ETS2 (Homo sapiens, UniProt P15036 1-469).
T11 sequence: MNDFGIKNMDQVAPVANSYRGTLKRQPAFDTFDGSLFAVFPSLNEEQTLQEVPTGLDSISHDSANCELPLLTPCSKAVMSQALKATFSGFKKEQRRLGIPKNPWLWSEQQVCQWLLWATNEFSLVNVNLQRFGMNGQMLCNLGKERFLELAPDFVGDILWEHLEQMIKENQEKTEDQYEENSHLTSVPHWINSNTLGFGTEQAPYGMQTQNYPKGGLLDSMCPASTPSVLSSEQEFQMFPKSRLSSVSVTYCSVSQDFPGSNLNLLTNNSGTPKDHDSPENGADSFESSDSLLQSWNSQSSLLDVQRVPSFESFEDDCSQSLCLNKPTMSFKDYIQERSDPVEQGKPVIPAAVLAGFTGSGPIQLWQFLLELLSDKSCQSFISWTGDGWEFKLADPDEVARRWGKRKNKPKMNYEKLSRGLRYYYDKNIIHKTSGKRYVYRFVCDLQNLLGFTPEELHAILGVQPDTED
In a few lines:
as §1

The next test addresses T12, ETV7 (Homo sapiens, UniProt Q9Y603 1-341).
T12 sequence: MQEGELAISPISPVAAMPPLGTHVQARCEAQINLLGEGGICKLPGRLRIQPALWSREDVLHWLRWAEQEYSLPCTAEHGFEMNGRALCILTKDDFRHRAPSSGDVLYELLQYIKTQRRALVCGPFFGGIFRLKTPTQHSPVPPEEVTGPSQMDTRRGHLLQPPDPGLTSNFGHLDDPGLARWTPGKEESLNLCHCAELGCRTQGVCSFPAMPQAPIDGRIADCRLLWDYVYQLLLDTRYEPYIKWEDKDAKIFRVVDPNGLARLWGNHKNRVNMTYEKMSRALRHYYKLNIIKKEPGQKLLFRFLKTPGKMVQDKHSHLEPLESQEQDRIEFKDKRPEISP
In a few lines:
as §1

Another test addresses T13, ETV3 (Homo sapiens, UniProt P41162-2 1-143).
T13 sequence: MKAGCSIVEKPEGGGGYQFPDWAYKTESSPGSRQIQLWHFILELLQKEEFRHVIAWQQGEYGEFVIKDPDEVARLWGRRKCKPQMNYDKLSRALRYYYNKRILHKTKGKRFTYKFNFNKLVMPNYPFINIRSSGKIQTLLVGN
A digest of the protocol:
as §1

In the next test the target is ETV6 (Homo sapiens, UniProt P41212 1-452). In a few lines:
as §1

Sequence of SPIB (Q01892 whole entry): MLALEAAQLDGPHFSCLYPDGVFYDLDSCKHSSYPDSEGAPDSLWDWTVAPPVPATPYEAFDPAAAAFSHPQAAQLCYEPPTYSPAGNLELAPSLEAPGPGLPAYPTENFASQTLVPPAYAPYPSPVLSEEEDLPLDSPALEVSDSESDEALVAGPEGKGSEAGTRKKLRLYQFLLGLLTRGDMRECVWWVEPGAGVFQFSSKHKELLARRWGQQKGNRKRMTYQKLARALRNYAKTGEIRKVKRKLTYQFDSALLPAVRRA
Sequence of ELF1 (P32519 whole entry): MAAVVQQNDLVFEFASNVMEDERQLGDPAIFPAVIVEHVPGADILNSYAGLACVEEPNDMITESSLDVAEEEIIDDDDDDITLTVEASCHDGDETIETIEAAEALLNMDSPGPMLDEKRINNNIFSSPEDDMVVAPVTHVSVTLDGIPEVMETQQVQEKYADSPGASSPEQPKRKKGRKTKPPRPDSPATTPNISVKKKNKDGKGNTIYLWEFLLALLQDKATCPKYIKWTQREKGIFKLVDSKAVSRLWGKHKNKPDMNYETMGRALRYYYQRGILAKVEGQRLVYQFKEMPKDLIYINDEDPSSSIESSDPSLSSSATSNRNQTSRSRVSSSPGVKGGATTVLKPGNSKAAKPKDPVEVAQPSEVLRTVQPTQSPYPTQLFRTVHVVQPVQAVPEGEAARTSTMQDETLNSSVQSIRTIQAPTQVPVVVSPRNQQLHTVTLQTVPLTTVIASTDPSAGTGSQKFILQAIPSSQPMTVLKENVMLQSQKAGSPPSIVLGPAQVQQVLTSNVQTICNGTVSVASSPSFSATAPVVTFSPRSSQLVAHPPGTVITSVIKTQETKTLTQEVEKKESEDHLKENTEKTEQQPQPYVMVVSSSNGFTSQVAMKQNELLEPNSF
Sequence of ETV6 (P41212 whole entry): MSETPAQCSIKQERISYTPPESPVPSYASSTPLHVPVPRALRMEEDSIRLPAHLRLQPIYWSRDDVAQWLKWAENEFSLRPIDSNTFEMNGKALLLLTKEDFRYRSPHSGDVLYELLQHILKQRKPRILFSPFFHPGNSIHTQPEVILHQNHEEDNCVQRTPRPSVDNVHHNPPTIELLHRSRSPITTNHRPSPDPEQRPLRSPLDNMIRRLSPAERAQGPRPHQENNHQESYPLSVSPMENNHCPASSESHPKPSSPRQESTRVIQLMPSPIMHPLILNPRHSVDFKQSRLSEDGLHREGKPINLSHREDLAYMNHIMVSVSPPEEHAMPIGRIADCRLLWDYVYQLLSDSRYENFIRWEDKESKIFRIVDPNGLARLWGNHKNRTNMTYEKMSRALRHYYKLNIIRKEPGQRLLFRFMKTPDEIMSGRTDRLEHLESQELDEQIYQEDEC
Sequence of ETV5 (P41161 whole entry): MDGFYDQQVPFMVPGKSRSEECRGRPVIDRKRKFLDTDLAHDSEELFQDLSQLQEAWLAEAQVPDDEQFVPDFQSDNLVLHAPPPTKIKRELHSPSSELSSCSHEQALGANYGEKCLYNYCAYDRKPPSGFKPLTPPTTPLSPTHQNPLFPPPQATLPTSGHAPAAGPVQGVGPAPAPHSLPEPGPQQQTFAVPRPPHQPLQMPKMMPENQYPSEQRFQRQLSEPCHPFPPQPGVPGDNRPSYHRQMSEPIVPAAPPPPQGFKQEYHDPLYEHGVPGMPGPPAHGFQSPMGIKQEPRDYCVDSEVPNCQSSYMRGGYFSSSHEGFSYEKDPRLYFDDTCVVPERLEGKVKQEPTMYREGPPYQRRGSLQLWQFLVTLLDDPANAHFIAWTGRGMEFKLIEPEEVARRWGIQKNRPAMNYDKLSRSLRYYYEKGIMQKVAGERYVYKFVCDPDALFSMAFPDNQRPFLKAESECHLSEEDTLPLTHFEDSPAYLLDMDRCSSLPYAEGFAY
Sequence of ETV1 (P50549 whole entry): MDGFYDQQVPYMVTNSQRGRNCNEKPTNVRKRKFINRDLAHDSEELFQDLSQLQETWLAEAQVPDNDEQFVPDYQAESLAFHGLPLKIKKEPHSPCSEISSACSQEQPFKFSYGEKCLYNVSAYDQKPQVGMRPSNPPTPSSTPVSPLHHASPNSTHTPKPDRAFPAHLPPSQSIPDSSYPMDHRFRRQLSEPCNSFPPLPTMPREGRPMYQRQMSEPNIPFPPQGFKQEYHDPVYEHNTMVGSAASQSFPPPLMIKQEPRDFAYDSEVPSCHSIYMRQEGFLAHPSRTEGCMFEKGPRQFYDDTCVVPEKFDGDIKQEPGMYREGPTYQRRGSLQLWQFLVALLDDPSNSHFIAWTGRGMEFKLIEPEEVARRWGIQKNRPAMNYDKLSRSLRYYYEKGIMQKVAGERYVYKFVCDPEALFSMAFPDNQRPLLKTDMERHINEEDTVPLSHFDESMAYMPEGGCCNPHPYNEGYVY
Sequence of ELF4 (Q99607 whole entry): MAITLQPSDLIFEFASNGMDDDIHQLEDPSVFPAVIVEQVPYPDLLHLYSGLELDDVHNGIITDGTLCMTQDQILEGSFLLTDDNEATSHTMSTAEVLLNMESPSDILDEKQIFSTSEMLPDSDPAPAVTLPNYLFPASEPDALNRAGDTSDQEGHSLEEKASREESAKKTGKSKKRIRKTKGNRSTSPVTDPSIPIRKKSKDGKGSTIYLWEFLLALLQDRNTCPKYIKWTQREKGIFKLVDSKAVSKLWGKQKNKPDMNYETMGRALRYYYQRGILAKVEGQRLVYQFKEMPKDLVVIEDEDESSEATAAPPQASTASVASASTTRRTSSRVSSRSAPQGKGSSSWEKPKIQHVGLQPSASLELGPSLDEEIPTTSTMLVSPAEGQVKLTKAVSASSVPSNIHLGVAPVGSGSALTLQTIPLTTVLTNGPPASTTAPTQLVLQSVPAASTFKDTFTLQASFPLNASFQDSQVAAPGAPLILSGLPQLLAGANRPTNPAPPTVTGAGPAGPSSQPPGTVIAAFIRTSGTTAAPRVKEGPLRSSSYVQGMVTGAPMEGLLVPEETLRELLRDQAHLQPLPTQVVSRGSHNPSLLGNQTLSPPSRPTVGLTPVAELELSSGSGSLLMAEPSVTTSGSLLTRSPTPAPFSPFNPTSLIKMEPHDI

Turning to CCCCCC, the binding signal with ELK1 was 1.04 fold enrichment (6-mer frequency, TF over GST control); with GABPA it was 1.08 fold enrichment (6-mer frequency, TF over GST control); in the test with ERG it was 1.07 fold enrichment (6-mer frequency, TF over GST control); with ELF1, 1.08 fold enrichment (6-mer frequency, TF over GST control); in the test with EHF, 1.06 fold enrichment (6-mer frequency, TF over GST control); with SPI1, 1.07 fold enrichment (6-mer frequency, TF over GST control). In addition, the binding signal is 1.1 fold enrichment (6-mer frequency, TF over GST control) with SPIB; 1.03 fold enrichment (6-mer frequency, TF over GST control) in the test with FEV; 1.09 fold enrichment (6-mer frequency, TF over GST control) with ETV5; 1.16 fold enrichment (6-mer frequency, TF over GST control) with ELF4; 1.23 fold enrichment (6-mer frequency, TF over GST control) with ELK4; 1.26 fold enrichment (6-mer frequency, TF over GST control) in the test with ETV2. The binding signal with ELF3 is 1.28 fold enrichment (6-mer frequency, TF over GST control); with ETV1, 1.11 fold enrichment (6-mer frequency, TF over GST control); with ERF, 1.05 fold enrichment (6-mer frequency, TF over GST control); with ETV3L, 1.07 fold enrichment (6-mer frequency, TF over GST control); with ETS2 it was 1.1 fold enrichment (6-mer frequency, TF over GST control); in the test with ETV7, 1.13 fold enrichment (6-mer frequency, TF over GST control). In addition, the binding signal with ETV3 was 1.14 fold enrichment (6-mer frequency, TF over GST control); with ETV6, 1.06 fold enrichment (6-mer frequency, TF over GST control).
